# “And” between values parts separate entries of the source, which are not always exact repeats. Equal entries are not always repeated. Where two headings read alike, the source gives them in different places.
# Assays:
# Conditions in all cases: concentration: 1 μM, replicates: in singlicate, n = 1
# AMPK-alpha2 = tested on: T1, AMPK-alpha2
# T1 construct: gene PRKAA2
# ANKK1 = tested on: ANKK1
# ARK5 = tested on: T2, ARK5
# T2 construct: gene NUAK1
# ASK1 = tested on: T3, ASK1
# T3 construct: gene MAP3K5
# ASK2 = tested on: T4, ASK2
# T4 construct: gene MAP3K6
# AURKA = tested on: AURKA
# AURKB = tested on: AURKB
# AURKC = tested on: AURKC
# AXL = tested on: AXL
# BIKE = tested on: T5, BIKE
# T5 construct: gene BMP2K
# 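Further: KINOMEscan kinase panel screen.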
Compound,%Inh (AMPK-alpha2) [%],%Inh (ANKK1) [%],%Inh (ARK5) [%],%Inh (ASK1) [%],%Inh (ASK2) [%],%Inh (AURKA) [%],%Inh (AURKB) [%],%Inh (AURKC) [%],%Inh (AXL) [%],%Inh (BIKE) [%],%Inh (AMPK-alpha2; 1 µM),%Inh (ANKK1; 1 µM),%Inh (ARK5; 1 µM),%Inh (ASK1; 1 µM),%Inh (ASK2; 1 µM),%Inh (AURKA; 1 µM),%Inh (AURKB; 1 µM),%Inh (AURKC; 1 µM),%Inh (AXL; 1 µM),%Inh (BIKE; 1 µM)
O=c1cc(N2CCOCC2)nc2n(Cc3cccc4ccccc34)ccn12 [GSK2333389],0,0,33,0,15,0,0,14,0,16,,,,,,,,,,
O=C(NCCNc1ccnc(Nc2ccc(F)cc2)n1)Nc1ccccc1F [GSK1379880],0,0,21,1,0,11,32,6,0,0,,,,,,,,,,
Cn1ccc2ncnc(Oc3ccc(NC(=O)Nc4ccncc4)c(Cl)c3)c21,5,0,14,0,0,0,3,0,0,0,,,,,,,,,,
Cc1cccc(Cn2ccn3c(=O)cc(N4CCOCC4)nc23)c1 [GSK2297542],12,19,12,0,6,15,0,18,5,15,,,,,,,,,,
O=C1NC(=O)C(N2CCc3ccccc32)=C1c1cccc(Cl)c1 [SB-408010],22,1,10,0,0,25,7,37,0,37,,,,,,,,,,
Cc1cn2c(=O)cc(N3CCOCC3)nc2n1Cc1cccc(Cl)c1Cl [GSK2334006],0,0,14,1,3,0,26,44,0,27,,,,,,,,,,
O=C1Cc2cc(Nc3nc(NCc4cccc(S(=O)(=O)C(F)(F)F)c4)ncc3C(F)(F)F)ccc2N1,0,0,22,11,0,1,13,0,2,0,,,,,,,,,,
Cc1ccc(NC(=O)c2ccnc(N3CCN(C)CC3)c2)cc1-c1ccc(C(=O)NCC2CC2)cc1 [GW775604],0,0,0,0,0,0,2,0,0,0,,,,,,,,,,
CSc1ccc(-c2cc3ncnc(SCC(=O)O)c3s2)cc1,5,0,0,0,0,0,78,12,5,12,,,,,,,,,,
O=C(NCCCN1CCOCC1)c1cccc(Nc2nccc(Nc3ccc(Oc4ccccc4)cc3)n2)c1 [GW663929],0,20,29,3,0,36,11,14,11,27,,,,,,,,,,
C[C@@H](Oc1cc(-n2cnc3ccc(NC(=O)NC(C)(C)C)cc32)sc1C(N)=O)c1ccccc1Cl [GSK346294],12,8,11,3,0,8,22,34,0,32,,,,,,,,,,
O=C(NCCNc1ccnc(Nc2ccc(F)cc2)n1)c1cc2ccccc2s1 [GSK1379874],0,0,0,1,0,11,0,32,10,0,,,,,,,,,,
COc1cc2c(cc1OCCN1CCN(C)CC1)ncc1c3ccc(C#N)cc3[nH]c21,0,54,22,0,0,0,70,33,26,100,,,,,,,,,,
c1ccc(-c2cc(-c3c[nH]nc3-c3ccccn3)ccn2)cc1 [GW576604],0,0,0,4,0,14,0,3,0,23,,,,,,,,,,
Cc1c(Cn2c(C)nn3c(=O)cc(N4CCOC(C)C4)nc23)cccc1C(F)(F)F (stereo not drawn) [GSK2344444],0,0,10,1,8,0,0,8,0,16,,,,,,,,,,
COCCNC(=O)c1ccc(-c2cc(C(=O)NC3CC3)cc(F)c2C)cc1 [GW868318],0,11,0,5,26,27,33,0,0,7,,,,,,,,,,
O=C(c1ccc(-c2cc(-c3c[nH]nc3-c3ccccn3)ccn2)cc1)N1CCOCC1 [GW812171],22,14,0,0,0,13,33,0,0,0,,,,,,,,,,

Compound,%Inh (AMPK-alpha2) [%],%Inh (ANKK1) [%],%Inh (ARK5) [%],%Inh (ASK1) [%],%Inh (ASK2) [%],%Inh (AURKA) [%],%Inh (AURKB) [%],%Inh (AURKC) [%],%Inh (AXL) [%],%Inh (BIKE) [%],%Inh (AMPK-alpha2; 1 µM),%Inh (ANKK1; 1 µM),%Inh (ARK5; 1 µM),%Inh (ASK1; 1 µM),%Inh (ASK2; 1 µM),%Inh (AURKA; 1 µM),%Inh (AURKB; 1 µM),%Inh (AURKC; 1 µM),%Inh (AXL; 1 µM),%Inh (BIKE; 1 µM)
CC(C)(CN)c1nc(-c2ccc(Cl)c(O)c2)c(-c2ccncc2)[nH]1.O=C(O)C(F)(F)F [SB-477794],,,,,,,,,,,15% and 13%,0% and 1%,19% and 0%,19% and 0%,1% and 3%,8% and 0%,31% and 15%,0% and 30%,5% and 13%,0% and 21%
COC(=O)Nc1nc2cc(Oc3ccc(NC(=O)Nc4cc(F)ccc4F)cc3)ccc2[nH]1.Cl [GW701424],8,12,0,13,0,0,94.5,50,93.5,3,,,,,,,,,,
O=c1cc(N2CCOCC2)nc2n(Cc3cccc(F)c3)ccn12 [GSK2297430],21,0,7,0,6,0,0,32,14,26,,,,,,,,,,
Cc1nnc(-c2ccc3ncc(-c4ccc(S(C)=O)cc4)n3c2)o1 (stereo not drawn),0,0,0,0,9,18,21,0,11,0,,,,,,,,,,
O=C(Nc1n[nH]c2cc(-c3cccc(F)c3)ccc12)C1CC1 [SB-735464],69,0,0,0,22,18,39,35,27,21,,,,,,,,,,
Nc1nccc(-c2c(-c3ccc(F)cc3)ncn2C2CCN(CC(F)(F)F)CC2)n1 [SB-236560],0,0,0,0,0,2,0,0,46,0,,,,,,,,,,
O=C(Nc1cccc(-c2nn3ncccc3c2-c2ccnc(Nc3cccc(C(F)(F)F)c3)n2)c1)c1c(F)cccc1F [GSK299495],15,0,12,1,3,9,29,56,6,19,,,,,,,,,,
CN1c2ccc(NCc3ccc(F)cc3)cc2-c2c(cnn2C)S1(=O)=O,0,0,0,0,0,0,14,0,0,0,,,,,,,,,,
COc1ccc(S(=O)(=O)NC2CCN(c3cc(C)nc(Nc4cccc(C#N)c4)n3)CC2)cc1.O=C(O)C(F)(F)F [GSK1653539],0,14,8,0,0,2,7,0,0,5,,,,,,,,,,
NS(=O)(=O)c1cccc(-c2ccc3ncc(N4CCOCC4)nc3c2)c1 [GSK1535721],12,15,0,0,0,19,0,0,2,0,,,,,,,,,,
NS(=O)(=O)c1cccc(-c2ccc3nccc(-c4cccc(S(N)(=O)=O)c4)c3c2)c1 [GW867253],6,0,0,0,0,19,45,0,0,0,,,,,,,,,,
Nc1nc(-c2ccc3c(N)n[nH]c3c2)cc(N2CCCC2)n1 [GSK2227430],0,4,17,0,0,0,0,37,0,33,,,,,,,,,,
Fc1ccc(-c2ncn(CCCN3CCOCC3)c2-c2cccnc2)cc1 [SB-211743],12,0,12,0,0,15,31,5,0,0,,,,,,,,,,
O=c1cc(N2CCOCC2)nc2n(Cc3cccc(C(F)(F)F)c3)ccn12 [GSK2297543],0,5,0,0,0,13,0,4,18,18,,,,,,,,,,
COc1cc(Nc2nccc(N3CCC(NC(=O)c4cccc(NC(C)=O)c4)C3)n2)cc(OC)c1OC (stereo not drawn) [GSK1379754],12,34,31,0,0,97.6,0,88,36,86,,,,,,,,,,
CCCCCc1nc2c(N)ncnc2n1CCCCC [SKF-97255],11,0,0,0,0,10,37,0,0,0,,,,,,,,,,
